Assay outcomes (PubChem)
rCAG RNA binder = binders of r(CAG) RNA repeats, primary screen, biochemical, fluorescence. r(CAG) RNA repeat, TO-PRO-1 dye displacement fluorescence. inhibition, % at 3 µM. actives 1.3% (n = 370,000). AID 651821, 2012;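 active means inhibition above the plate cutoff, the mean of all test compounds on that plate plus 3 SD, cut at about 35% in these data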;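 further: 0% = DMSO alone and 100% = 100 µM mitoxantrone as full dye displacement; higher means more dye released from RNA so lower well fluorescence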
PG9 binder = binders of HIV-1 gp120 antibody PG9, primary screen, biochemical, TR-FRET; HIV-1 gp120 / PG9 antibody interaction; TR-FRET gp120-PG9 antibody binding; inhibition, % at 6.7 µM; actives 0.43% (n = 360,000); in the data active means inhibition above about 8.5%
Granule exo inh = LAMP-1 surface exposure blockers, TALL-104 cells – cell-based, flow cytometry, MLPCN library, primary screen; TALL-104 LAMP-1 surface exposure; cells stimulated with thapsigargin and PMA; inhibition, % at 10 µM; actives 0.66% (n = 360,000); AID 651702, 2012;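 active means inhibition above about 55%, limit read from the data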
ABCB6 inh 2 = ABCB6 transporter inhibitors, primary screen, K562-ABCB6 cells, flow cytometry, MLPCN library | ATP-binding cassette sub-family B member 6 (Homo sapiens), Q9NP58 | K562-ABCB6 porphyrin accumulation, 1 h; hits give low values | fluorescence ratio to DMSO, % at 10 µM | actives 0.19% (n = 360,000) | AID 602162, 2011;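 active means fluorescence ratio to DMSO below 75%, the collection mean minus 3 SD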;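 further: signal is porphyrin accumulated inside mitochondria; 100% equals median channel fluorescence of DMSO control wells; lower ratio means ABCB6 inhibition with less porphyrin fluorescence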
Target sequence (Q9NP58 whole entry, looked up): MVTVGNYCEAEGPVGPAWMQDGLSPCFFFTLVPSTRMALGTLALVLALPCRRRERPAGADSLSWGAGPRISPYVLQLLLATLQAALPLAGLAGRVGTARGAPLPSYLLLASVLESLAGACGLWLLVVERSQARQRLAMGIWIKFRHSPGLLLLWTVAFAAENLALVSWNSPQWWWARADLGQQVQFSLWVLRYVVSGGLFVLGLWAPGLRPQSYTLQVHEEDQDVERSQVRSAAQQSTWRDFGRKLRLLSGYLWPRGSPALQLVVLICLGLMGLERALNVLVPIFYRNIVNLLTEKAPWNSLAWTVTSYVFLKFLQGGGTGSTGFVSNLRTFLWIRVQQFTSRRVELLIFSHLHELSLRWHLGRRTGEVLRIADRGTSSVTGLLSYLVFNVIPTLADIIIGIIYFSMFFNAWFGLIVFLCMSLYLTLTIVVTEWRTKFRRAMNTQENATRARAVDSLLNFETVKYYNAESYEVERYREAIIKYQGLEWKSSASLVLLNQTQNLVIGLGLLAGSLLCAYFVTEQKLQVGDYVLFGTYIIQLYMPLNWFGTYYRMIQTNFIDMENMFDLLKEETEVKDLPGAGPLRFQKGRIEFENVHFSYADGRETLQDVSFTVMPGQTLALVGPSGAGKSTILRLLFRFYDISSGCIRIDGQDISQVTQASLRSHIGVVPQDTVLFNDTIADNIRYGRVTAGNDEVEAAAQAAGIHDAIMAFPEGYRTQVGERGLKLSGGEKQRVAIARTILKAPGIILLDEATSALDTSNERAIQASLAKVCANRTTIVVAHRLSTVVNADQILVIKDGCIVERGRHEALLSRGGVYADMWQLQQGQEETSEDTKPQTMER
ABCB6 inh CP1 = ABCB6 transporter inhibitors, confirmation, K562-ABCB6 cells, flow cytometry, cherry pick 1; ratio response (% of DMSO), % at 10 µM; K562-ABCB6 porphyrin accumulation, 1 h; hits give low values; AID 602430, 2012; shares compounds with ABCB6 inh 2; 700 tested, under 10 active;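 active means repeat-averaged ratio response below 75% of DMSO, the collection mean minus 3 SD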;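 further: median porphyrin fluorescence at 575 nm with 488 nm excitation from mitochondria; lower ratio means less porphyrin signal so ABCB6 inhibition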
An asterisk follows results filed as active; nt = no result given. This is a sample that favours compounds with a hit; in the whole collection about 2.5% have one here.

SMILES	rCAG RNA binder	PG9 binder	Granule exo inh	ABCB6 inh 2	ABCB6 inh CP1
C=CCOc1c(Br)cc(/C=C2/NC(=S)N(C(C)=O)C2=O)cc1OC	19.5	-1.1	-7.6	92.0	nt
c1ccc(Cn2ccc3ccc(-c4ccc5ccn(Cc6cccc(-c7ccsc7)c6)c5c4)cc32)cc1	14.4	nt	nt	nt	nt
CC(=O)c1cccc(NC(=O)CN2C(=O)NC3(CCCCCCC3)C2=O)c1	1.2	0.7	1.3	61.0*	99.0
CCc1nc(SCC(=O)N2CCN(C(=O)c3ccco3)CC2)c2c3c(sc2n1)CCCC3	-2.2	-1.3	0.2	28.0*	98.0
COc1cc2c(c(OC)c1OC)-c1c(cc(OC)c(OC)c1OC)C[C@H](C)[C@H](C)C2	-7.3	1.0	-4.4	74.0*	99.0
CN1CCN(NC(=O)c2cc(-c3ccc(Cl)s3)nc3ccccc23)CC1	1.3	2.6	34.5	72.0*	101.0
CCc1ccc(C(=O)Nc2cccc(-c3nn[nH]n3)c2)s1	15.4	-1.4	1.7	99.0	nt
NS(=O)(=O)c1cccc(NS(=O)(=O)c2ccc(/C=C/C(=O)OCC(=O)c3ccc(Br)cc3)cc2)c1	14.6	-0.9	-4.1	99.0	nt
CN(C)/N=C/c1ccc(OC(=O)c2cccc([N+](=O)[O-])c2)cc1	-3.5	0.0	1.8	98.0	nt
COc1ccccc1C1C(C(=O)c2ccco2)=C(O)C(=O)N1c1cc(C)on1 (configuration not stated)	1.7	1.0	-2.1	99.0	nt
CCN1C(=O)c2ccccc2S(=O)(=O)c2ccc(C(=O)NCCCN(CC(C)C)CC(C)C)cc21	-5.7	-1.2	26.8	66.0*	101.0
O=C(CSc1nnc(-c2c[nH]c3ccccc23)o1)N(Cc1ccccc1)c1ccc(F)cc1	nt	nt	78.2*	99.0	nt
Cc1ccc2c(cnn2C(=O)CCC(=O)NC2CCCCC2)c1	0.9	0.1	2.1	99.0	nt
NC(=O)CSc1nnc(Cn2c(=O)sc3ccccc32)n1-c1cccc(Cl)c1	1.6	-0.5	4.8	66.0*	99.0
O=C(CSc1nnc(SCc2ccccc2)s1)N/N=C/c1ccc(C(=O)O)cc1	22.4	0.0	-3.7	93.0	nt
CNc1ccccc(-c2ccc3ccccc3n2)c1=O	7.7	-5.5	5.8	106.0	nt
O=C(CN1C(=O)NC2(CCCc3ccccc32)C1=O)NCc1ccc(Cl)cc1Cl (configuration not stated)	-0.3	-4.3	-15.5	94.0	nt
CN(Cc1ccccc1)Cc1nc2c(c(=O)n(C)c(=O)n2C)n1Cc1ccc(F)cc1	-10.5	-0.9	0.5	63.0*	97.0
CCN(CC)c1c(C)nc2ccc(C(=O)NCc3ccc4c(c3)OCO4)cn12	1.2	0.5	-1.7	102.0	nt
CN(C)S(=O)(=O)c1ccc(C(=O)NCCC(=O)N2CCCC2)cc1	3.4	-1.4	-12.7	70.0*	101.0
COC(=O)[C@@]1(Cc2ccc(OC)cc2)[C@H]2c3cc(C(=O)N4CCCC4)n(Cc4ccc(C)c(F)c4F)c3C[C@H]2CN1C(=O)c1ccccc1	11.7	0.4	17.0	125.0	nt
CCc1ccccc1NC(=O)CCCSc1nc2ccccc2s1	-3.3	-0.9	-1.7	72.0*	103.0
COc1ccc(CCNC(=O)NC2CCCCC2)cc1OC	-2.1	-1.7	-4.6	90.0	nt
Cc1cc(C)c(C#N)c(N2CCN(Cc3ccccc3)CC2)n1	-5.7	0.7	-2.9	47.0*	99.0
COc1ccc(-c2cc(C(=O)Nc3ccc(OC)c(OC)c3)[nH]n2)c(C)c1	2.6	-2.3	4.8	70.0*	98.0
SMILES	rCAG RNA binder	PG9 binder	Granule exo inh	ABCB6 inh 2	ABCB6 inh CP1
CCn1c(SCC#N)nc2c(c1=O)C1(CCCC1)Cc1ccccc1-2	-3.7	0.5	-2.3	71.0*	101.0
Cn1cc(C=CC(=O)O)c2nccnc21	2.7	-0.2	-4.4	100.0	nt
CCN(CC)S(=O)(=O)c1cccc(C(=O)N/N=C/c2cc(OC)c(O)c(OC)c2)c1	0.2	-3.8	-7.5	96.0	nt
O=C(Nc1ccc(F)cc1)OCc1cn(Cc2ccc(Cl)cc2)nn1	1.6	nt	nt	nt	nt
O=C(CN(c1ccccc1)S(=O)(=O)c1ccc(F)cc1)NCc1cccs1	5.1	0.2	12.0	99.0	nt
O=C1C(=C(I)I)c2ccccc2-c2ccccc21	7.3	-2.2	103.3*	101.0	nt
CC(C)NCc1nnc(-c2ccc(Cl)cc2)o1	4.0	-0.5	0.2	71.0*	102.0
CN(C)c1nc(SCC(=O)Nc2ccccc2)nc(N2CCOCC2)n1	-2.9	-1.9	1.2	95.0	nt
CC(C)(C)c1ccc(-c2nnc(SCC(=O)Nc3cccc4ccccc34)n2Cc2ccco2)cc1	7.3	nt	nt	nt	nt
CC1(C(=O)NS(=O)(=O)c2ccccc2C(F)(F)F)CCN1C(=O)C1CCCCC1 (configuration not stated)	6.0	0.3	9.5	62.0*	100.0
Cc1nc(N2CCN(c3ccccc3)CC2)nc2c1C(=O)CCC2	-8.0	2.5	-1.8	55.0*	99.0
N#CC1=C(S)N(c2ccccc2)C2(CCCCC2)NC1=O	0.0	-3.5	21.2	99.0	nt
O=C(COC(=O)CSc1ccc2ccccc2c1)NCc1ccc2c(c1)OCO2	1.6	2.4	-7.8	65.0*	98.0
CCN(CC(=O)Nc1c(F)cccc1F)C(=O)Cn1c(=O)cnc2ccccc21	-0.3	-1.7	-1.7	85.0	nt
Clc1ccc2c(c1)C(N1CCNCC1)Cc1ccccc1S2 (configuration not stated)	nt	nt	73.4*	94.0	nt
Cc1ccc(-c2nc3ccccc3o2)cc1NC(=S)NC(=O)/C=C/c1ccco1	25.2	-0.2	0.2	88.0	nt
O=C(O)C(Cc1ccccc1)NS(=O)(=O)c1ccc2c(c1)OCCO2 (configuration not stated)	0.6	0.3	-1.0	68.0*	96.0
O=C(OCC(=O)N1CCN(c2ccccc2)CC1)c1ccc2ccccc2n1	-3.6	-2.1	0.4	74.0*	99.0
O=C(O)C(Cc1ccc(Cl)cc1)NS(=O)(=O)c1ccc(Cl)cc1 (configuration not stated)	13.5	0.3	1.1	49.0*	102.0
Cc1ccc(/C=C2\SC(=S)N(CCCC(=O)Nc3cccc(C(=O)O)c3)C2=O)cc1	8.6	-1.4	-4.6	95.0	nt
NC(=S)NNc1ccc(Cl)c(Cl)c1	0.4	-3.0	68.4*	94.0	nt
Cc1ccc(Cn2c(CN(C)Cc3ccccc3)nc3c2c(=O)n(C)c(=O)n3C)cc1	0.1	0.5	4.6	101.0	nt
CCOC(=O)c1ccc(N=Cc2cnc(N)nc2N)cc1	2.4	-0.6	-2.4	107.0	nt
Fc1cccc(Cc2c(-c3ccccc3)nc3ccc(Br)cn23)c1	11.0	4.6	-4.9	96.0	nt
